Laboratory results: PubChem BioAssay
Activity calls are given as the source filed them.

Experiments:
[1] = E. coli DRC41 culture turbidity changes, primary screen, E. coli filamentation inducer project, strain DRC41, OD650, 48 h (AID 1152);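 note: E. coli MC1000 strain DRC41 lacking acrAB efflux pump and sulA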; settings: E. coli DRC41 (acrAB sulA), higher = more signal, called active from +8 up or from −8 down
[2] = small-molecule binders of probe aLefty1, primary screen, biochemical, small-molecule microarray, 635/667 nm fluorescence (AID 1153); settings: higher = more signal;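 note: score merges spot fluorescence with signal-to-noise ratio from the scanned slide images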
[3] = PSAC antagonists in infected red cells, primary screen, cell-based, P. falciparum Indochina, OD700, 1 h (AID 1154); settings: P. falciparum Indochina infected RBC osmotic lysis, higher = more signal, called active from +8 up or from −8 down
[4] = PSAC antagonists in infected red cells, primary screen, cell-based, P. falciparum Indochina, OD700, 2 h (AID 1155);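 note: lysis reports solute entry through the parasite surface anion channel PSAC; channel blockers reduce lysis of infected cells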; settings: P. falciparum Indochina infected erythrocytes, osmotic lysis OD700; higher = more signal, called active from +8 up or from −8 down
[5] = osmotic lysis modulators in infected erythrocytes, primary screen, PSAC antagonist project, cell-based, P. falciparum Indochina, OD700, 3 h (AID 1156); settings: higher = more signal, called active from +8 up or from −8 down
[6] = PSAC antagonists in infected red cells, primary screen, cell-based, P. falciparum Indochina, OD700, 18 h (AID 1157); settings: P. falciparum Indochina infected erythrocytes, osmotic lysis OD700, 18 h; higher = more signal, called active from +8 up or from −8 down
[7] = modulators of S6 phosphorylation in cells, primary screen, cell-based, A549, cytoblot, luminescence, serum-stimulated (AID 1158); settings: A549 phospho-S6 cytoblot, 5 h, higher = more signal;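 note: serum-stimulated A549 lung adenocarcinoma cells; signal is phosphorylated S6 detected by cytoblot immunostaining with HRP secondary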
[8] = target: NADPH oxidase 2 (Homo sapiens) (UniProt P04839); experiment: NOX2-dependent H2O2 signal modulators, primary screen, NOX inhibitor project, cell-based, HEK293-NOX2, PMA-stimulated, Amplex Red fluorescence (AID 1159); settings: 45 min, higher = more signal, called active from +8 up or from −8 down; note: test concentration not given here
Chain of NADPH oxidase 2 (Homo sapiens) (P04839 whole entry, looked up): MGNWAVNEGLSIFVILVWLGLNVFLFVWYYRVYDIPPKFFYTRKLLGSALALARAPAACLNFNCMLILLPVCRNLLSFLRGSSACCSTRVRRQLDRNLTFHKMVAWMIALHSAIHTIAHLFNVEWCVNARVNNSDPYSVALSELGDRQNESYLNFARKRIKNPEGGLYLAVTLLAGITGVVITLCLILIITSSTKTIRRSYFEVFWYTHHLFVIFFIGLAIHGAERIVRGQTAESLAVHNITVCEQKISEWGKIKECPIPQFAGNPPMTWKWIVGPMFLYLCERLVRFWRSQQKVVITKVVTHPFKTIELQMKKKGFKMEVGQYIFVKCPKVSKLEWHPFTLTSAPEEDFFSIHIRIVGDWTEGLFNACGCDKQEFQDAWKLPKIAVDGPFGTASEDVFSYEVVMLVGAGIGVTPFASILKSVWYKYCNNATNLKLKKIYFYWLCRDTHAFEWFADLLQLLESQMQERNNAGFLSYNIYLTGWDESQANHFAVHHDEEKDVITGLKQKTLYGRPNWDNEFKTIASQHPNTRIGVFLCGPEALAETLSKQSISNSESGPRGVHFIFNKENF

[9] = target: NADPH oxidase 4 (Homo sapiens) (UniProt Q9NPH5); experiment: NOX4-dependent H2O2 signal modulators, primary screen, NOX inhibitor project, cell-based, HEK293-NOX4, tetracycline-induced, Amplex Red fluorescence (AID 1160); settings: 45 min, higher = more signal, called active from +8 up or from −8 down
Chain of NADPH oxidase 4 (Homo sapiens) (Q9NPH5 whole entry, looked up): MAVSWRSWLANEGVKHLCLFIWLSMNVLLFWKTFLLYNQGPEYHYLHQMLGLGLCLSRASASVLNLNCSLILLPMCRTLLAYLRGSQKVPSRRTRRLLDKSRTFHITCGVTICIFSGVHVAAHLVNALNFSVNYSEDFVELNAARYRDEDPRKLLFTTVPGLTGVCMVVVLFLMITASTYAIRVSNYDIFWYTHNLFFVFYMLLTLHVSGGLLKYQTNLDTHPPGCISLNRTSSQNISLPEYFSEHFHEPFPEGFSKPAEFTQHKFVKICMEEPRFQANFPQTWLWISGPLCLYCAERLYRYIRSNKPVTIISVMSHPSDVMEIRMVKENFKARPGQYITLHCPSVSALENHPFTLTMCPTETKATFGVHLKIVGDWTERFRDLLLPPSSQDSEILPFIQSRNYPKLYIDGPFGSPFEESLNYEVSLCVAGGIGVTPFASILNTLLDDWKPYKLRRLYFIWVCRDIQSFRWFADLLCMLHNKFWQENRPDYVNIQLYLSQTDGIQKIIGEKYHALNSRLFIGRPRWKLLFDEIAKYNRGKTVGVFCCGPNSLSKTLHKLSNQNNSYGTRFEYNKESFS

[10] = target: NADPH oxidase 5 (Homo sapiens) (UniProt Q96PH1); experiment: NOX5-dependent H2O2 signal modulators, primary screen, NOX inhibitor project, cell-based, HEK293-NOX5, Amplex Red fluorescence (AID 1161); settings: HEK293-NOX5, ionomycin, 45 min, higher = more signal
Chain of NADPH oxidase 5 (Homo sapiens) (Q96PH1 whole entry, looked up): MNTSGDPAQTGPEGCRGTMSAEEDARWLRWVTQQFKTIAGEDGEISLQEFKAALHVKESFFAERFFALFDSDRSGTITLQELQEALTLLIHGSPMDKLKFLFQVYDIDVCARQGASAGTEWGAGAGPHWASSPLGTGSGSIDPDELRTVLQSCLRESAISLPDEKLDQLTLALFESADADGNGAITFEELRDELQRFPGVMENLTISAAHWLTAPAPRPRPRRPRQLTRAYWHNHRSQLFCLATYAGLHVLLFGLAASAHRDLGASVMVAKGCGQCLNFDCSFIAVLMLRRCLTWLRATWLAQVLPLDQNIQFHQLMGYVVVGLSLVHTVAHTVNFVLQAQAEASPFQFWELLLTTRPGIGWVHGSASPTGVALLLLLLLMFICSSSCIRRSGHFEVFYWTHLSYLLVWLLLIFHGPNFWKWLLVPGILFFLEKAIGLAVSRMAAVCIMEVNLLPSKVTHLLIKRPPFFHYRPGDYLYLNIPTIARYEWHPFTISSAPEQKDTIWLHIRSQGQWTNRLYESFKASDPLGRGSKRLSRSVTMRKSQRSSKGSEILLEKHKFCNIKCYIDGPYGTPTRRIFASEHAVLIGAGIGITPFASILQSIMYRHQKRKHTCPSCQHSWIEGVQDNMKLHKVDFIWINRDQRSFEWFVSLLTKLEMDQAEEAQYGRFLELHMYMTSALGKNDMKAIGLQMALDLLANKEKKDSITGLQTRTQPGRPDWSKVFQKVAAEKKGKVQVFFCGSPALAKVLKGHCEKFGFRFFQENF

[11] = A549 cell viability effects, profiling panel, calcein-AM fluorescence, 48 h, basal (AID 1162); settings: higher = more signal; note: test concentration not given here
[12] = adipocyte viability effects, profiling panel, cell-based, 3T3-L1 adipocytes, calcein-AM fluorescence, 48 h, basal (AID 1163); settings: 3T3-L1 adipocytes viability, higher = more signal; note: test concentration not given here
[13] = HepG2 cell viability effects, profiling panel, calcein-AM fluorescence, 48 h, basal (AID 1164); settings: higher = more signal; note: test concentration not given here
[14] = MM1S cell viability effects, profiling panel, calcein-AM fluorescence, 48 h, basal (AID 1165); settings: higher = more signal;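 note: viability of MM1S multiple myeloma cells under basal unstimulated conditions; test concentration not given here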
[15] = basal RPMI8226 viability, no added stimulus, profiling panel, cell-based, calcein-AM fluorescence, 48 h, PK04 Diversity Set (AID 1166); settings: RPMI8226 myeloma viability, higher = more signal;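 note: cells grown under basal conditions without added stimulus; test concentration not given here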
[16] = basal HepG2 mitochondrial membrane potential changes, profiling panel, cell-based, JC-1 fluorescence, 24 h, 100 nL compound (AID 1167); settings: higher = more signal; note: test concentration not given here
[17] = basal 3T3-L1 adipocyte mitochondrial potential changes, profiling panel, cell-based, JC-1 fluorescence, 3T3-L1 adipocytes, 24 h, 100 nL compound (AID 1168); settings: JC-1 mitochondrial fluorescence, higher = more signal, called active from +8 up or from −8 down; note: test concentration not given here
[18] = basal RPMI8226 mitochondrial membrane potential changes, profiling panel, cell-based, JC-1 fluorescence, 24 h, 100 nL compound (AID 1169); settings: RPMI8226 myeloma, JC-1 mitochondrial potential fluorescence, higher = more signal; note: test concentration not given here
[19] = basal MM1S mitochondrial membrane potential changes, profiling panel, cell-based, JC-1 fluorescence, 24 h, 100 nL compound (AID 1170); settings: higher = more signal; note: test concentration not given here
[20] = A549 lung cancer cell viability effects, profiling panel, resazurin fluorescence, 24 h, PK04 Diversity Set (AID 1171); settings: higher = more signal, called active from +8 up or from −8 down; note: test concentration not given here

Compound	z-score [1]	composite z-score [2]	z-score [3]	z-score [4]	z-score [5]	z-score [6]	z-score [7]	z-score [8]	z-score [9]	z-score [10]	z-score [11]	z-score [12]	z-score [13]	z-score [14]	z-score [15]	z-score [16]	z-score [17]	z-score [18]	z-score [19]	z-score [20]
CCOC(=O)C[C@H]1[C@H](OC(=O)c2ccc(-c3ccccc3)cc2)[C@@H](NC(=O)c2ccc3ccccc3c2)c2cc(OCCCO)ccc2N1C(=O)c1ccc2ccccc2n1	-0.572 (inactive)	0.302	4.55 (inactive)	0.568 (inactive)	-0.559 (inactive)	0.159 (inactive)	0.762	-1.35 (inactive)	0.928 (inactive)	0.0885	0.245	0.543	-0.573	0.477	-1.06	1.33	1.26 (inactive)	0.729	0.164	0.094 (inactive)
CN(C)CCCN1C(=O)[C@@]2(c3ccc([N+](=O)[O-])cc3)CC(=O)N(CC34CC5CC(CC(C5)C3)C4)[C@@H]2c2ccc(CO)cc21	0.388 (inactive)	-0.0662	2.1 (inactive)	-0.451 (inactive)	1.27 (inactive)	-0.405 (inactive)	0.299	-2.29 (inactive)	-0.0839 (inactive)	1.56	2.86	0.338	0.28	-0.18	0.621	0.474	1.38 (inactive)	-0.0069	0.41	-0.928 (inactive)
O=C1c2ccccc2[C@](Cc2ccccc2I)(C(=O)NCc2ccccc2)[C@H](c2ccc(CO)cc2)N1C1CCCCC1	1.28 (inactive)	0.254	2.39 (inactive)	0.105 (inactive)	0.0371 (inactive)	-1.34 (inactive)	3.43	1.65 (inactive)	0.289 (inactive)	1.35	-0.475	1.03	-0.36	-2.3	-1.99	1.36	-0.424 (inactive)	0.173	0.551	0.623 (inactive)
Cc1ccc(S[C@]2(C(=O)NCCN3CCOCC3)CC(=O)N(Cc3ccccc3C(F)(F)F)[C@@H]2c2ccc(CO)cc2I)cc1	0.0143 (inactive)	0.114	4.93 (inactive)	0.636 (inactive)	2.03 (inactive)	0.278 (inactive)	0.155	2.82 (inactive)	-0.659 (inactive)	1.61	-0.209	-0.292	-0.695	-2.85	-2.15	-0.178	-1.03 (inactive)	-0.793	-2.36	0.683 (inactive)
CC1CC/C=C\[C@H]2OC34C=CCN(c5ccc6ccccc6c5)C(=O)[C@H]3N(C(CO)C(C)C)C(=O)[C@@H]4C2C(=O)O1 (stereo not given in full)	-0.488 (inactive)	0.245	4.35 (inactive)	1.06 (inactive)	1.01 (inactive)	0.674 (inactive)	-0.526	1.49 (inactive)	-0.0631 (inactive)	1.68	0.534	-0.443	0.468	0.36	0.251	0.356	-0.328 (inactive)	0.145	-0.158	-0.294 (inactive)
Cc1ccc(S[C@]2(C(=O)NCc3ccccc3)CC(=O)N(C(C)C)[C@@H]2c2ccc(CO)cc2I)cc1	0.0841 (inactive)	0.33	5.42 (inactive)	1.19 (inactive)	0.121 (inactive)	0.301 (inactive)	0.0741	2.05 (inactive)	-1.1 (inactive)	-0.199	-0.897	0.152	-0.274	-2.35	-3.15	-0.0692	-0.371 (inactive)	-0.592	-1.12	1.65 (inactive)
COCCCNC(=O)[C@]1(Cc2ccccc2CN=[N+]=[N-])N=C(c2ccc(OCCCO)cc2)O[C@@H]1c1ccccc1	0.65 (inactive)	-0.184	26.2 (active)	15.5 (active)	1.28 (inactive)	0.178 (inactive)	1.64	-1.94 (inactive)	-0.52 (inactive)	-1.46	-1.36	0.503	-0.79	-2.62	-4.24	-0.194	0.48 (inactive)	-1.15	-1.11	0.28 (inactive)
COc1ccc(C(O)C2C=CC3C(=O)N(c4ccccc4)C(=O)C3N2Nc2ccc(C#N)cc2)c2ccccc12 (stereo not given)	-1.2 (inactive)	0.481	9.06 (active)	2.06 (inactive)	0.361 (inactive)	1.44 (inactive)	-1.03	-1.44 (inactive)	-3.09 (inactive)	-2.29	-0.716	-1.07	0.66	0.395	-1.04	-1.56	-0.246 (inactive)	0.423	-0.117	0.0226 (inactive)
[N-]=[N+]=NCc1ccccc1[C@H]1OC(c2ccc(OCCCO)cc2)=N[C@@]1(CCS(=O)(=O)c1ccccc1)C(N)=O	-0.56 (inactive)	0.345	24.1 (active)	6.95 (inactive)	1.56 (inactive)	0.764 (inactive)	0.273	1.39 (inactive)	2.23 (inactive)	1.78	-0.733	0.0036	-0.423	-1.83	-0.973	-2.13	-1.36 (inactive)	-0.397	-0.606	0.547 (inactive)
